Screening data (PubChem)
An excerpt weighted towards active compounds, which were near 11% of everything screened.
FLuc inh – blocks purified firefly luciferase enzyme activity. P08659. purified P. pyralis luciferase, luminescence, biochemical. Potency, µM (doses to about 115 µM), most hits filed as inhibitors. 76,000 compounds, 2.5% hits. AID 1347043; note: nearly all actives have a fitted effect of over 65% in size
Target sequence (P08659 whole entry, looked up): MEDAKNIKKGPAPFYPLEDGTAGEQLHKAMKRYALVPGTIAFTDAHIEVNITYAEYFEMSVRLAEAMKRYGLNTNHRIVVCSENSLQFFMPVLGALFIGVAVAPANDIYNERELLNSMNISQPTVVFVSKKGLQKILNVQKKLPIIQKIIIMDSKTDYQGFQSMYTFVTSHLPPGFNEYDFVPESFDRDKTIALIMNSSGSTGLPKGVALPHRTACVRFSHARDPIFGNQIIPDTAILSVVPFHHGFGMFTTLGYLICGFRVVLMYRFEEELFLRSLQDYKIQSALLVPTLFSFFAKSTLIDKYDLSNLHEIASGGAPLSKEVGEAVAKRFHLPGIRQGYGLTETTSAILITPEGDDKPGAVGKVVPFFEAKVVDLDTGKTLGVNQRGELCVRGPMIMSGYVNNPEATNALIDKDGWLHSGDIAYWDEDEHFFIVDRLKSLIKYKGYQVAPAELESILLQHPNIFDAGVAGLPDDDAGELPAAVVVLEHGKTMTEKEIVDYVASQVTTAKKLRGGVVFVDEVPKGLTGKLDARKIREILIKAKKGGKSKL
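Luminescence read by CCD imager after adding enzyme (10nM final) to wells holding compound, titrated in qHTS. Substrates 10uM each D-luciferin and ATP; buffer 50mM Tris acetate pH 7.5, 10mM Mg acetate, Tween-20, BSA.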
NIH3T3 tox – kills NIH 3T3 cells. NIH 3T3 viability, CellTiter-Glo ATP luminescence, 48-72 h. Potency, µM (top dose mostly 96.7 µM), inactives show top-dose activity change, negative = cytotoxicity, actives largely listed as inhibitors. 94,000 compounds, 4.3% hits; note: nearly all actives have a fitted effect of over 55% in size
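Viability of NIH 3T3 cells after 48 or 72 hr compound treatment at 37 °C was assessed by CellTiter-Glo, with luminescence imaged following a 10 min room-temperature step.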
HEK cytotox – HEK 293 cell cytotoxicity; 94,000 compounds, 6.6% hits; Potency, µM (doses to about 115 µM), for the others: at the highest dose activity change, negative = cytotoxicity, hits mostly inhibitors; HEK 293 viability, ATP luminescence (CellTiter-Glo), 48-72 h; note: nearly all actives have a fitted effect of over 60% in size
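Pintool-delivered compounds were incubated with HEK 293 cells (250 cells/well) at 37 degree Celsius for 48 or 72 hr. ATP-dependent luminescence (CellTiter-Glo) then reported remaining viable cells.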
NPR1 antag – human Npr1 receptor antagonism; 76,000 compounds, 1.6% hits; P16066; HEK293 hNpr1 GloSensor cGMP, ANP-stimulated luminescence; Potency, µM (series often up to 46.3 µM), for inactives: at the top dose activity change, negative = inhibition, usual class: inhibitors; calls by dose curve; note: nearly all actives have a fitted effect of over 60% in size
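Compound pre-incubated 30 min at room temperature on GloSensor-loaded HEK293 cells stably carrying hNpr1 and the pGS-40F cGMP biosensor. Stimulation uses hNppA at 0.1 nM final; luminescence is taken at baseline and 20 min post-agonist.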
Active calls of the source: *; i = inactive; u = inconclusive; x = not tested or not shown; ! = not confirmed by another sample; [ ] = dose if it differs, or a comment. Unless noted, calls come from the whole dose curve; as a rule, active = well fitted curve in the direction sought with a large enough effect; inconclusive = small, poorly fitted or top-dose-only effect, or another doubt; inactive = no such curve, though single readings can be large; an effect the other way counts as inactive or inconclusive. % is set by controls: 0 for no effect and ±100 for the full control effect; potency is the fitted concentration of half-maximal effect.

SMILES	FLuc inh	NIH3T3 tox	HEK cytotox	NPR1 antag
COc1ccc(NC(=O)[C@@H]2C[C@@H](c3cccc(C(F)(F)F)c3)N(C)C2)c(C)c1	i	u	u	-1%[70.6 µM]
OCc1cc(CC2(NCc3ccc(CO)o3)COC2)no1	i	2%[174 µM]	-3%[172 µM]	9%[70.6 µM]
CCN1C(=O)C2CC3(CCN(Cc4ccc5cc[nH]c5c4)CC3)CN2C1=O (stereo not given)	i	-4%	u	-1%
O=[S+]([O-])(c1ccccc1)N1CC2(COCCN(c3nccc(C(F)(F)F)n3)C2)C1	i	u	89µM*	-5%[70.6 µM]
Cc1ccsc1CN1CC(Oc2ccccc2C(=O)NCc2ccccc2)C1	x	40µM*	40µM*	x
COC1CN(c2cccc(F)c2)C12CCN(C(=O)CC1CCCCC1)CC2 (stereo not given)	i	u	45µM*	-2%
CC(=O)Nc1cccc(-c2nc(N3CCOCC3)cc3c2CN(Cc2cnn(C)c2)C3=O)c1	i	u	-21%	9%
COc1ccc(CNC(=O)Cn2c(-c3cccc(Cl)c3)nc(C)c(CCO)c2=O)cc1OC	i	u	u	-15%
COc1ccccc1CC(=O)NCCn1ccn2nc(-c3ccc(C)c(C)c3)cc2c1=O	i	-23%	-6%	-5%
CC(C)(Oc1nn(CC2CCOCC2)c2ccccc12)C(=O)NCCc1ccccc1	i	u	100µM*	-10%[70.6 µM]
CC(=O)N1CCCN(c2cc(Cl)nc3ccnn23)CC1	i	-19%[138 µM]	-22%[172 µM]	31%[70.6 µM]
CC(=O)c1ccc(NC(=O)Cn2ccn3nc4c(c3c2=O)CCCC4)cc1	i	-2%	-1%	-3%
Cn1c2c(c3cc(F)ccc31)CN(C(=O)Nc1ccc(F)c(Cl)c1)CC2	u	13µM*	32µM*	u
CCc1noc(CN(CC)C(=O)c2ccccc2NCc2sccc2C)n1	i	u	u	-5%
Cc1noc(C)c1-c1cc2cc(CN(C)C)oc2c(-c2ccc([S+](C)(=O)[O-])cc2)n1	i	u	u	0%[70.6 µM]
CC(C)NC(=O)N1CCN(C(=O)c2ccc(N(C)C)cc2)C[C@H]1C(=O)N[C@@H](CC1CCCCC1)C(N)=O	i	-3%	-1%	0%
O=C1NC[C@@H](CCC(=O)N2CCCC2)N2C[C@@H](NCc3ccccc3)C[C@@H]12	i	3%[174 µM]	1%[172 µM]	2%[70.6 µM]
Cc1ccc(S(=O)(=O)N(C)C2CCCc3ccccc32)cc1 (stereo not given)	i	u	89µM*	-9%[70.6 µM]
COCc1ccc2c(c1)c(OC(C)(C)C(=O)NCC1CCOCC1)nn2Cc1cccnc1	i	40µM*	i	5%
CC(=O)Nc1ccc(C2(C(=O)NCc3cccs3)CCC2)cc1	i	i	4%	0%
CN1CCCCCC(O)c2cc(C(=O)NCCCc3ccccc3)ccc21 (stereo not given)	i	u	u	-15%
C#CCNC(=O)c1nc(-c2cccc(C(F)(F)F)c2)c2ccccn12	i	u	50µM*	-24%[70.6 µM]
C[S+](=O)([O-])N1Cc2ccccc2CC2(CCN(CC3CCCC3)C2)C1 (stereo not given)	x	i	-14%	x
COCCn1c(C)nnc1-c1cc(-c2ccc(OC)c(OC)c2)ccn1	i	89µM*	2%[172 µM]	2%[70.6 µM]
CCOc1ccccc1C1NC(=O)N(CC(=O)Nc2ccccc2)C2=C1C(=O)OC2 (stereo not given)	i	-14%	-12%	-2%
SMILES	FLuc inh	NIH3T3 tox	HEK cytotox	NPR1 antag
C[S+](=O)([O-])c1ccc(-c2cc3c(ccn3Cc3ccncc3)c(N3CCOCC3)n2)cc1	i	6.3µM*	-16%	1%
COc1ccc(C(=O)NCCNC(=O)c2cccc(-c3cc(F)ccc3OC)c2)cc1	x	u	40µM*	x
COc1ccc(-c2noc([C@@H]3CCCN3C(=O)c3cc(C)cc(C)c3)n2)cc1OC	i	u	32µM*	-1%
CCOC(=O)c1ccc(NC(=O)c2ccc3c(c2)N(CC)C2CCCN2C3=O)cc1 (stereo not given)	i	-40%	u	-4%
O=C(c1ccccc1Cl)N1CCC2(CC1)Cc1ccccc1NC2=O	i	u	45µM*	5%
CCCCN(C)C(=O)c1csc(N2CCN(c3ccccc3)CC2)n1	i	u	35µM*	u
O=C1[C@@H]2C[C@@H](O)CN2C2(CN(C3CCCCC3)C2)C(=O)N1Cc1ccccc1Cl	i	-16%[174 µM]	-19%[172 µM]	6%[70.6 µM]
c1ccc(CN2CCC[C@H]2c2nc(-c3ccnc(N4CCOCC4)c3)no2)cc1	i	u	89µM*	-24%[70.6 µM]
O=C(O)CCn1ncc2cc(OCC3CCN(C(=O)COc4ccccc4)CC3)ccc21	i	28µM*	4%[172 µM]	1%[70.6 µM]
O=C(NCC(F)F)c1cc(-c2cccc(C(F)(F)F)c2)c2nncn2n1	x	-28%	u	x
c1ccc2sc(N3CCCN(Cc4cc5n(n4)CCNC5)CC3)nc2c1	u	u	35µM*	3%
COc1cccc(-c2nc(N3CCOCC3)cc3c2CN(C)C3=O)c1	i	16µM*	u	4%[70.6 µM]
COc1cccc(C(=O)N2C(C(=O)NCC(C)C)COC23CCN(C(=O)c2ccccc2F)CC3)c1 (stereo not given)	i	-14%	-16%	1%
COc1ccc(-n2nc(C)c([C@H]3C=C[C@@H](OC(=O)Nc4ccc(Br)cc4)C3)c2C)cc1	35µM*	u	u	11µM*
Cc1ccc(-c2cccc(CN3CCCC3C(=O)NC(C)C)c2)cc1Cl (stereo not given)	x	22µM*	22µM*	x
Cc1c(-c2ccccc2)[nH]c2c(CNC(=O)CCc3nncn3C)cc(Cl)cc12	22µM*	u	u	-1%
CCOC(=O)C1(Cc2ccccc2F)CCCN(C(=O)c2ccc3ncccc3c2)C1 (stereo not given)	i	u	u	-5%
COc1ccc(-c2nc(-c3c(C)noc3C)cc3cc(C(C)C)oc23)cn1	i	u	u	5%[70.6 µM]
CN1c2cc(C(=O)Nc3cccc(Cl)c3)ccc2C(=O)N2CCCCC21 (stereo not given)	14µM*	u	u	-12%
COc1ccc(-c2cc(-c3c(C)noc3C)c3cncn3c2)cn1	i	50µM*	u	1%[70.6 µM]
Cn1cc(-c2nc(N3CCOCC3)cc3c2CN(CC2CC2)C3=O)cn1	i	10µM*	-17%[172 µM]	6%[70.6 µM]
CC(C)(CC1Cc2ccccc2C1)NC(=O)C1CC2(CCNCC2)CN1 (stereo not given)	i	32µM*	25µM*	0%
COc1ccc(C(=O)NCCC2CCN(C(=O)Nc3ccc(F)cc3)CC2)cc1OC	i	-26%	1%	0%
O=C(NC1CCCC1)N1CCCC(C(=O)N2CCCC(c3nc4ncccc4[nH]3)C2)C1 (stereo not given)	x	-23%	0%	x
COCC[C@]1(O)CCN(C(=O)c2ccc(C#N)nc2)C[C@H]1C	i	2%	2%	-4%
CNC(=O)[C@@H]1CN(C(=O)c2ccc3cc[nH]c3c2)C[C@H]1C1CCN(C)CC1	i	i	-5%	8%
CC(C)CCNC(=O)CCC1CCN(C(=O)c2ccccc2F)CC1	28µM*	-28%	-22%	-3%
CC[C@H]1CN(C(=O)c2ccc(F)cc2)CC[C@H]1CC(=O)NCc1cccs1	i	u	-9%[172 µM]	-3%[70.6 µM]
